The supplement of paper PMC10849652
About 7,900 targets were measured; listed, in parts, are those with a hit and a random draw of the rest. About 0.6% of all pairs of compound and target were hits.

Key:
Assay in all cases: log2 fold change, soluble protein after heating vs DMSO (PISA); higher = thermal stabilisation; K562 cells, 10 uM, 30 min; active = over 0.2 and 3.5 SD of the protein, either way, in both replicates (recomputed)
[1] = compound: COC1=CC=C(C=C1)CN2C=CC3=C2C=C(C=C3)C(=O)NO
Method in brief: (§1)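 K562 cells at 2×10^6 cells/mL were given 10 μM compound for 30 min. Aliquots then went through 3 min of heating across 48°C-58°C, were pooled, and were extracted in PBS with 0.5% NP-40 at 4°C, and the supernatant after 21,000xg for 90 min was quantified by TMTpro 16plex LC-MS/MS with channel sums equalised. Thermal stability relative to control samples, from duplicates, is given as log2 fold change.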

filanesib = compound: CON(C)C(=O)N1N=C(c2cc(F)ccc2F)S[C@@]1(CCCN)c1ccccc1 [filanesib]
Method in brief: as §1

zotarolimus = compound: CO[C@H]1C[C@@H]2CC[C@@H](C)[C@@](O)(O2)C(=O)C(=O)N2CCCC[C@H]2C(=O)O[C@H]([C@H](C)C[C@@H]2CC[C@H](n3cnnn3)[C@H](OC)C2)CC(=O)[C@H](C)/C=C(\C)[C@@H](O)[C@@H](OC)C(=O)[C@H](C)C[C@H](C)/C=C/C=C/C=C/1C [zotarolimus]
Method in brief: as §1

alisertib = compound: COc1cc(Nc2ncc3c(n2)-c2ccc(Cl)cc2C(c2c(F)cccc2OC)=NC3)ccc1C(=O)O [alisertib]
Method in brief: as §1

[2] = compound: COc1cc2nc(-c3cc(F)ccc3O)nc(N[C@@H]3CNC[C@H]3C(C)(C)O)c2cc1OC
Method in brief: as §1

gefitinib = compound: COc1cc2ncnc(Nc3ccc(F)c(Cl)c3)c2cc1OCCCN1CCOCC1 [gefitinib]
Method in brief: as §1

[3] = compound: COc1cccc2cc(-c3nc([C@H]4CC[C@H](C(=O)O)CC4)n4ncnc(N)c34)[nH]c12
Method in brief: as §1

lapatinib = compound: CS(=O)(=O)CCNCc1ccc(-c2ccc3ncnc(Nc4ccc(OCc5cccc(F)c5)c(Cl)c4)c3c2)o1 [lapatinib]
Method in brief: as §1

pictilisib = compound: CS(=O)(=O)N1CCN(Cc2cc3nc(-c4cccc5[nH]ncc45)nc(N4CCOCC4)c3s2)CC1 [pictilisib]
Method in brief: as §1

idasanutlin = compound: COc1cc(C(=O)O)ccc1NC(=O)[C@@H]1N[C@@H](CC(C)(C)C)[C@](C#N)(c2ccc(Cl)cc2F)[C@H]1c1cccc(Cl)c1F [idasanutlin]
Method in brief: as §1

Measured: log2 fold change

DNAH5 (UniProt Q8TE73)
active: lapatinib -0.484
inactive: [1] -0.147 | filanesib -0.061 | zotarolimus 0.024 | alisertib 0.011 | [2] -0.042 | gefitinib 0.046 | [3] 0.058 | pictilisib -0.001

EMD (UniProt P50402)
UniProt P50402, sequence (P50402 whole entry, looked up): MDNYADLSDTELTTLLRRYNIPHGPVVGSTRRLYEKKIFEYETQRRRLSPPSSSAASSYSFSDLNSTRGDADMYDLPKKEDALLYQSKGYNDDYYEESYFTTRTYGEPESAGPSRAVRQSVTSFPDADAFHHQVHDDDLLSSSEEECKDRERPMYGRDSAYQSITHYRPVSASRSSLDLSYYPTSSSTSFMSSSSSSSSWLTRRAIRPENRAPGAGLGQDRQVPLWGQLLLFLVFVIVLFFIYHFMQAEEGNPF
inactive: [1] -0.049 | filanesib -0.013 | zotarolimus 0.007 | idasanutlin 0.037 | alisertib -0.08 | [2] -0.031 | gefitinib -0.053 | [3] 0.074 | lapatinib -0.025 | pictilisib 0.093

F5 (UniProt P12259)
inactive: [1] -0.032 | filanesib -0.05 | zotarolimus -0.051 | alisertib -0.074 | [2] -0.089 | gefitinib 0.026 | [3] 0.059 | lapatinib 0.034 | pictilisib 0.074
active: idasanutlin 0.613

DIP2A (UniProt Q14689)
UniProt Q14689, sequence (Q14689 whole entry, looked up): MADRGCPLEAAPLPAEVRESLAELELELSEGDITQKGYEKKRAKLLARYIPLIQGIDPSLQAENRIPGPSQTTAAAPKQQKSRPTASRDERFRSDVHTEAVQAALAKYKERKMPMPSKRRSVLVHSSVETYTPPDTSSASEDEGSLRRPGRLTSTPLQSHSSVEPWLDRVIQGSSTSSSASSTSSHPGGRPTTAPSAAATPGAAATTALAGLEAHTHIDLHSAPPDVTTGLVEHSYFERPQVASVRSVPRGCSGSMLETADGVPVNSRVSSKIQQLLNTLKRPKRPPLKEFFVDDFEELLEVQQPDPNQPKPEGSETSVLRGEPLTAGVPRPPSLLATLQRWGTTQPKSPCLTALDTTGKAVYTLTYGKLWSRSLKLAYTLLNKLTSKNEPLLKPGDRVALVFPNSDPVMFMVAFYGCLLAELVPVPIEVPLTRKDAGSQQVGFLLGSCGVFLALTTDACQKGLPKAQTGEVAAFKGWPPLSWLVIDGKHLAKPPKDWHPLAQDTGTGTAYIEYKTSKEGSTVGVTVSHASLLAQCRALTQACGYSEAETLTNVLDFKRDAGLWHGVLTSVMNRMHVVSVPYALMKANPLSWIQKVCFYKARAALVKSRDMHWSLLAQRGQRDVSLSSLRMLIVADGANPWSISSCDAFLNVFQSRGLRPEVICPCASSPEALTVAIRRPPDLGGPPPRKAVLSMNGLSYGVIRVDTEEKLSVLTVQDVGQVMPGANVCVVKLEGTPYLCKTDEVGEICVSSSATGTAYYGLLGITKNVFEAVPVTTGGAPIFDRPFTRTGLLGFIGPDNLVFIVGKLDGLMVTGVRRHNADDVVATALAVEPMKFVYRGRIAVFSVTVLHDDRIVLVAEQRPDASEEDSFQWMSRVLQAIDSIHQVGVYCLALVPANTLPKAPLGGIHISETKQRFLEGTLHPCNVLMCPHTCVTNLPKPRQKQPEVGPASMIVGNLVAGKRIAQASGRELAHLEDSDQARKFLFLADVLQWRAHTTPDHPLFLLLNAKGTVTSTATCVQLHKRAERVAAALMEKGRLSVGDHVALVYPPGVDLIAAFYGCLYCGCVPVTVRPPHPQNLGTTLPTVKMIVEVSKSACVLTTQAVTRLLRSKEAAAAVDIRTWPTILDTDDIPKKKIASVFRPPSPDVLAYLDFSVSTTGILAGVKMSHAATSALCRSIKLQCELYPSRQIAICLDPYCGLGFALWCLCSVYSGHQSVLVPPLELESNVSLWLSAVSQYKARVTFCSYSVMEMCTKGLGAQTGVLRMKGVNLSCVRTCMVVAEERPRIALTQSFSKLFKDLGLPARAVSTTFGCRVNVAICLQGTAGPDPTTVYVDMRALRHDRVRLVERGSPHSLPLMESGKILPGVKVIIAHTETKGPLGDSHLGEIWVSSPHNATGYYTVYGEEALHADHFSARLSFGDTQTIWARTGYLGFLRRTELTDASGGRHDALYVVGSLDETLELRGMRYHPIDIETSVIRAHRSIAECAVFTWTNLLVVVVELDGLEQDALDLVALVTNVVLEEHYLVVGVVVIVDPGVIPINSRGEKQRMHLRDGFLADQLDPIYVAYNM
inactive: [1] -0.097 | filanesib 0.028 | zotarolimus -0.018 | idasanutlin -0.047 | alisertib 0.357 | [2] -0.098 | gefitinib 0.008 | [3] -0.004 | lapatinib -0.047 | pictilisib 0.103

DYNC1I2 isoform 2 (UniProt Q13409)
inactive: [1] 0.093 | filanesib 0.203 | zotarolimus -0.085 | idasanutlin 0.201 | alisertib 0.066 | [2] 0.06 | [3] 0.051 | lapatinib -0.002

CWF19L2 (UniProt Q2TBE0)
inactive: [1] 0.003 | filanesib 0.225 | zotarolimus -0.025 | idasanutlin 0.124 | [2] 0.062 | lapatinib -0.08 | pictilisib -0.309

DBN1 isoform 3 (UniProt Q16643)
UniProt Q16643, sequence (Q16643 whole entry, looked up): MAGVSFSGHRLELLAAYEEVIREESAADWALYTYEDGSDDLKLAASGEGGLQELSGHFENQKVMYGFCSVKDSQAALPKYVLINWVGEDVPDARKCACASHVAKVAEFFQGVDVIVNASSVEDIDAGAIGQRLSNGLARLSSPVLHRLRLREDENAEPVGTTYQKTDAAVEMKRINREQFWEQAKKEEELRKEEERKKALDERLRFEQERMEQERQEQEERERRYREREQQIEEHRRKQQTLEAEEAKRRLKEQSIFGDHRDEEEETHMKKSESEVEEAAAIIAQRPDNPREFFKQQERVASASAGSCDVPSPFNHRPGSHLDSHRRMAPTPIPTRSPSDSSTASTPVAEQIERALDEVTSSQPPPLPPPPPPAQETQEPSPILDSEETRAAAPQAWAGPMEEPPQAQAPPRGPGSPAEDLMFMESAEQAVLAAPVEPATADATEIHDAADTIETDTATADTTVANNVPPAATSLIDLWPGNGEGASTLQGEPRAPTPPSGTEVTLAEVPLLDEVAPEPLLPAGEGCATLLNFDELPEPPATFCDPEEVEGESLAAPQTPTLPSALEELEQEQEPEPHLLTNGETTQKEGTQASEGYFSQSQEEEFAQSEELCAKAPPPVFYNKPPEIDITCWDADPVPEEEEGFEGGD
inactive: [1] 0.012 | filanesib 0.182 | zotarolimus 0.074 | idasanutlin 0.061 | alisertib -0.023 | [2] -0.024 | gefitinib 0.05 | [3] 0.084 | lapatinib -0.041 | pictilisib -0.111

ELAC1 (UniProt Q9H777)
inactive: [1] 0.022 | filanesib 0.083 | zotarolimus -0.06 | idasanutlin 0.122 | [2] 0.06 | gefitinib 0.112 | lapatinib -0.009 | pictilisib 0.049

DERPC (UniProt P0CG12)
inactive: [1] -0.016 | alisertib 0.021 | gefitinib 0.099 | [3] 0.086 | pictilisib -0.107

EIF3J isoform 2 (UniProt O75822)
inactive: [1] -0.099 | filanesib 0.013 | idasanutlin 0.107 | alisertib -0.074 | [2] 0.051 | gefitinib 0.047 | [3] 0.02 | lapatinib -0.116

ELOVL5 isoform 2 (UniProt Q9NYP7)
inactive: filanesib -0.157 | zotarolimus -0.041 | idasanutlin -0.224 | alisertib -0.026 | [2] -0.05 | gefitinib -0.142 | [3] 0 | lapatinib 0.094 | pictilisib 0

DENND10 (UniProt Q8TCE6)
inactive: filanesib -0.133 | zotarolimus -0.017 | idasanutlin 0.003 | alisertib -0.065 | [2] 0.114 | gefitinib 0.1 | [3] -0.05 | lapatinib -0.021

EEF2K (UniProt O00418)
active: [3] -0.896
inactive: zotarolimus 0.021 | alisertib 0.031 | [2] -0.062 | lapatinib -0.017 | pictilisib -0.014

ENTPD7 (UniProt Q9NQZ7)
inactive: [1] -0.031 | filanesib -0.268 | alisertib -0.054 | [2] 0.06 | gefitinib -0.026 | [3] 0.03 | lapatinib 0.099

CYP24A1 (UniProt Q07973)
inactive: [1] 0.1 | idasanutlin 0.039 | alisertib -0.095 | [2] 0.091 | gefitinib -0.044 | [3] -0.306 | lapatinib 0.067 | pictilisib -0.059

DENND1A isoform 6 (UniProt Q8TEH3)
inactive: [1] 0.154 | [2] -0.18 | lapatinib 0.06

F2RL3 (UniProt Q96RI0)
inactive: zotarolimus -0.075 | idasanutlin -0.017 | [2] 0.017 | lapatinib 0.029

EIF4G1 (UniProt Q04637)
inactive: zotarolimus -0.118 | idasanutlin 0.071 | pictilisib -0.307

ENTR1 (UniProt Q96C92)
inactive: [2] -0.065 | lapatinib 0.075

DDX11 (UniProt Q96FC9)
active: [3] 0.437
inactive: [1] -0.069 | filanesib 0.144 | idasanutlin -0.05 | alisertib 0.088 | [2] 0.047 | gefitinib -0.009 | lapatinib -0.045

FAM160A2 isoform 2 (UniProt Q8N612)
UniProt Q8N612, sequence (Q8N612 whole entry, looked up): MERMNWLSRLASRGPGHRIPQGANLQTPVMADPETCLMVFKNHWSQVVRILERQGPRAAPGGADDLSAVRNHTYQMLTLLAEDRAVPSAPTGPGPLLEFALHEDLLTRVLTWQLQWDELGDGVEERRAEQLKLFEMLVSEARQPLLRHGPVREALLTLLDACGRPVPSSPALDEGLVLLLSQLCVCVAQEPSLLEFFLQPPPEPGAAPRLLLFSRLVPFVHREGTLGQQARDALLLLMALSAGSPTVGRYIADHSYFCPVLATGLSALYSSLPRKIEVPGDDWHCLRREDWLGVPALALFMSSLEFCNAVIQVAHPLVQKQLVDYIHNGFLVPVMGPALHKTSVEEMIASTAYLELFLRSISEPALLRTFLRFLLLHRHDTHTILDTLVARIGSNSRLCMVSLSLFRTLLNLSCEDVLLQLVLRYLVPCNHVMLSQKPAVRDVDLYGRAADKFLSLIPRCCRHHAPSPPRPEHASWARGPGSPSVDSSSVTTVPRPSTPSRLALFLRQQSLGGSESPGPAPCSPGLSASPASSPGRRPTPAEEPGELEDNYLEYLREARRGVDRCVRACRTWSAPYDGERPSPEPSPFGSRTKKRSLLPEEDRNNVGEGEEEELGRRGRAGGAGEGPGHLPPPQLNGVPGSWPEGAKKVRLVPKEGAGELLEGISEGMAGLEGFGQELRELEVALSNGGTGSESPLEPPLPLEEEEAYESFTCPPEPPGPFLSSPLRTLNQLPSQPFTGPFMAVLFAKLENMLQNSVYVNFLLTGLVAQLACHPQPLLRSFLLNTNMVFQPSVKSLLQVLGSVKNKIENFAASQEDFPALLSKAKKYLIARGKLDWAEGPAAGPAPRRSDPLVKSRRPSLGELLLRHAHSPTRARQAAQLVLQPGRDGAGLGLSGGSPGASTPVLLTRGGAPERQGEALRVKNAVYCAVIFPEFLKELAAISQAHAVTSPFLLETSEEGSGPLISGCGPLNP
inactive: [1] -0.082 | zotarolimus 0.067 | alisertib 0.031 | gefitinib 0.158 | [3] 0.103 | pictilisib -0.056

CTSS (UniProt P25774)
inactive: [1] 0.019 | filanesib 0.051 | zotarolimus -0.081 | pictilisib -0.043

EEF1D isoform 3 (UniProt P29692)
inactive: alisertib -0.067 | [3] -0.105

ERF (UniProt P50548)
inactive: filanesib 0.328 | pictilisib 0.148

DOLPP1 (UniProt Q86YN1)
inactive: [1] -0.05 | zotarolimus -0.003 | idasanutlin -0.043 | alisertib -0.022 | [2] 0.129 | gefitinib 0.013 | [3] 0.011 | lapatinib -0.07

DBNL (UniProt Q9UJU6)
inactive: zotarolimus -0.324

DEGS1 (UniProt O15121)
UniProt O15121, sequence (O15121 whole entry, looked up): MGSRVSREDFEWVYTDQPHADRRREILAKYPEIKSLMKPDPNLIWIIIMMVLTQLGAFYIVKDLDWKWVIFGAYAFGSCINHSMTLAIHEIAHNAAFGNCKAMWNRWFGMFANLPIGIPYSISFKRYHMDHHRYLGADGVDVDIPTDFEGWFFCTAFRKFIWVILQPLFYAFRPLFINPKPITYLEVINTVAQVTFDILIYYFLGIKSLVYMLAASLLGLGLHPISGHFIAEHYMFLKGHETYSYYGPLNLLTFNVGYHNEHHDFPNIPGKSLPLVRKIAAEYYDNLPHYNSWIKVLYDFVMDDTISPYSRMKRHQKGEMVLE
inactive: filanesib -0.048 | zotarolimus 0.027 | idasanutlin 0.039 | alisertib 0.028 | [2] -0.013 | gefitinib -0.002 | [3] -0.018 | lapatinib -0.034 | pictilisib 0

DNAJB1 (UniProt M0R128)
inactive: zotarolimus -0.062

DDX46, A0A0C4DG89
inactive: alisertib -0.083 | gefitinib 0.261 | [3] 0.032

DLK1 (UniProt P80370)
inactive: [1] -0.021 | zotarolimus -0.095

EPHB4 (UniProt P54760)
active: [3] -0.937
inactive: filanesib 0.134 | alisertib -0.017 | [2] 0.395 | lapatinib 0.08

DCAF12 (UniProt Q5T6F0)
inactive: filanesib -0.037 | alisertib 0.073 | [3] 0.036 | pictilisib 0.16

FAM135A (UniProt Q9P2D6)
inactive: filanesib 0.13 | gefitinib 0.052

EDRF1 (UniProt Q3B7T1)
inactive: filanesib 0.052 | alisertib -0.033 | [3] 0.044 | pictilisib 0.244
active: zotarolimus 0.419

EIF2AK3 (UniProt Q9NZJ5)
inactive: [1] 0.135 | zotarolimus -0.06 | idasanutlin -0.039 | alisertib -0.141 | [2] 0.201 | gefitinib -0.161 | [3] 0.078 | lapatinib 0.146 | pictilisib -0.233

DCAF4 (UniProt Q8WV16)
inactive: filanesib 0.018 | alisertib -0.076 | gefitinib -0.012 | [3] 0.005 | pictilisib 0.074

CTNNBL1 (UniProt Q8WYA6)
inactive: [2] -0.008 | lapatinib -0.581

DHPS (UniProt M0R1T2)
inactive: filanesib -0.057

FAM207A (UniProt Q9NSI2)
UniProt Q9NSI2, sequence (Q9NSI2 whole entry, looked up): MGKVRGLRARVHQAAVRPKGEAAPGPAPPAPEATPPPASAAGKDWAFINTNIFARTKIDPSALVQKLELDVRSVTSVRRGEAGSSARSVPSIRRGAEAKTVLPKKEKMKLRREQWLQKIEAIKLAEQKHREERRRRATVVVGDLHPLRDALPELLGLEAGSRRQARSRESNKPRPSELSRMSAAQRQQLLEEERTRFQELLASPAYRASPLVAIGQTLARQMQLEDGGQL
inactive: [1] -0.034 | filanesib 0.238 | idasanutlin 0.009 | alisertib 0.238 | [2] 0.108 | gefitinib -0.124 | [3] -0.146 | lapatinib 0.041 | pictilisib -0.097

DDB1 isoform 2 (UniProt Q16531)
inactive: filanesib 0.077 | pictilisib 0.094

ELMO1 (UniProt Q92556)
inactive: [1] -0.108 | filanesib 0.072 | alisertib 0.212 | gefitinib 0.017 | [3] 0.08

ELOVL7 (UniProt A1L3X0)
inactive: zotarolimus 0.012 | idasanutlin -0.118

DNAL1 (UniProt Q4LDG9)
UniProt Q4LDG9, sequence (Q4LDG9 whole entry, looked up): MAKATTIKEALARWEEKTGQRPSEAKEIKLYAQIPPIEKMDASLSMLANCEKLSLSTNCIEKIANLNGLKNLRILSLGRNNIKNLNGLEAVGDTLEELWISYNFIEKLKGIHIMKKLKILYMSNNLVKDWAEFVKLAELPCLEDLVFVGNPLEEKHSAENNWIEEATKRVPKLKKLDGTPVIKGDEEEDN
inactive: [1] 0.009 | zotarolimus 0.024 | idasanutlin -0.098

EHBP1 (UniProt Q8NDI1)
inactive: zotarolimus -0.02 | idasanutlin 0.031 | alisertib 0.025 | [3] 0.086 | pictilisib 0.057

FAM117B (UniProt Q6P1L5)
UniProt Q6P1L5, sequence (Q6P1L5 whole entry, looked up): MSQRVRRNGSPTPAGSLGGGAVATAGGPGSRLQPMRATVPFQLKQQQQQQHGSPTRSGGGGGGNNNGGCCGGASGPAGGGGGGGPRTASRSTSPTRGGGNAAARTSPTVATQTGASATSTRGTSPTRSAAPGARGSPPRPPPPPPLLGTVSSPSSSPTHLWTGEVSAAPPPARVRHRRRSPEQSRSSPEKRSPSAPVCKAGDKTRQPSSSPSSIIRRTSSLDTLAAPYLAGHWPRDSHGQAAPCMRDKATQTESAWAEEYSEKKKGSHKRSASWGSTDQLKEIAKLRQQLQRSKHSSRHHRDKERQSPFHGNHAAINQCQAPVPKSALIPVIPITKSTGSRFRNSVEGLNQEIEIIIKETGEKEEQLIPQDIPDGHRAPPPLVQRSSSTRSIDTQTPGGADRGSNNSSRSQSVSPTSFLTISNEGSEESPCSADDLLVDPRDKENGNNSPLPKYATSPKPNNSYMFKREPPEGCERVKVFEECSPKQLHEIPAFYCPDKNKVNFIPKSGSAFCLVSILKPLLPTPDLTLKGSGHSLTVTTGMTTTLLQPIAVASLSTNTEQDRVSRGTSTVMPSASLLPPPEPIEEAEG
inactive: [1] 0.053 | zotarolimus 0.007 | idasanutlin -0.062 | pictilisib 0.208

EID1 (UniProt Q9Y6B2)
UniProt Q9Y6B2, sequence (Q9Y6B2 whole entry, looked up): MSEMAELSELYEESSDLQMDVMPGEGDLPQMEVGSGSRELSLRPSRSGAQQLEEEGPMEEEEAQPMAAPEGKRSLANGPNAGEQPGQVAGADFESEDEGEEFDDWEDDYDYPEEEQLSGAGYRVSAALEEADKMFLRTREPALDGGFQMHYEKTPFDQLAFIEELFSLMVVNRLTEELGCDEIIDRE
inactive: filanesib 0.119 | alisertib 0.024 | [2] 0.015 | gefitinib -0.031 | [3] -0.239 | lapatinib -0.097 | pictilisib 0.3

EGR1 (UniProt P18146)
inactive: filanesib 0.463 | zotarolimus 0.125 | idasanutlin 0.164 | alisertib -0.54 | [2] -0.24 | gefitinib -0.183 | [3] 0.079 | lapatinib 0.067 | pictilisib -0.362

DOP1A (UniProt Q5JWR5)
inactive: alisertib -0.013 | [3] 0.02
